# BAZ2B inh – inhibitors of human BAZ2B bromodomain. Q9UIF8. AlphaScreen BAZ2B-H3K14Ac peptide displacement. Potency, µM (top dose mostly 114 µM), inactives show top-dose activity change, negative = inhibition, hits mostly inhibitors. actives 4.4% (n = 360,000); also: % is scaled to controls: 0 for no effect and ±100 for the full control effect; nearly all actives have a fitted effect of over 60% in size
#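 Protein-peptide AlphaScreen: BAZ2B 50 nM, b-H3K14Ac 50 nM, 1x PBS pH 7.4 + 0.01% Tween-20. Preincubation 30 min RT; cpd 30 min RT (top 110 uM); beads 20 min RT, light-protected.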
# JMJD2A Tudor inh – inhibitors of human JMJD2A Tudor domain | O75164 | AlphaScreen JMJD2A-Tudor / H3K4me3 peptide binding | Potency, µM (highest dose often 114 µM), for the others: top-dose activity change, negative = inhibition, most hits filed as inhibitors | actives 4.4% (n = 390,000) | AID 504339; also: % is scaled to controls: 0 for no effect and ±100 for the full control effect; nearly all actives have a fitted effect of over 50% in size
# HP1b chromo inh – HP1-beta chromodomain-methylated histone interaction inhibition; P83916; AlphaScreen HP1-beta / biotin-H3K9me3 peptide binding; Potency, µM (series often up to 114 µM), for the others: top-dose activity change, negative = inhibition, most hits filed as inhibitors; actives 0.56% (n = 390,000); also: nearly all actives have a fitted effect of over 70% in size
#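 Compound inhibition of the preformed complex between 50 nM HP1-beta and 50 nM biotinylated H3K9me3 peptide was read by AlphaScreen. Buffer was PBS pH 7.4 with 0.01% Tween-20. Incubations ran 30 min at room temperature, with 10 ug/mL donor/acceptor beads.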
# GLS inhibitor – inhibitors of human glutaminase (GLS) | O94925 | GLS enzymatic activity, qHTS titration | Potency, µM (highest dose often 45.5 µM), without a hit: at the top dose activity change, negative = inhibition, usual class: inhibitors | actives 0.21% (n = 410,000) | AID 624170; also: % is scaled to controls: 0 for no effect and ±100 for the full control effect
# Target sequence (O94925 whole entry, looked up): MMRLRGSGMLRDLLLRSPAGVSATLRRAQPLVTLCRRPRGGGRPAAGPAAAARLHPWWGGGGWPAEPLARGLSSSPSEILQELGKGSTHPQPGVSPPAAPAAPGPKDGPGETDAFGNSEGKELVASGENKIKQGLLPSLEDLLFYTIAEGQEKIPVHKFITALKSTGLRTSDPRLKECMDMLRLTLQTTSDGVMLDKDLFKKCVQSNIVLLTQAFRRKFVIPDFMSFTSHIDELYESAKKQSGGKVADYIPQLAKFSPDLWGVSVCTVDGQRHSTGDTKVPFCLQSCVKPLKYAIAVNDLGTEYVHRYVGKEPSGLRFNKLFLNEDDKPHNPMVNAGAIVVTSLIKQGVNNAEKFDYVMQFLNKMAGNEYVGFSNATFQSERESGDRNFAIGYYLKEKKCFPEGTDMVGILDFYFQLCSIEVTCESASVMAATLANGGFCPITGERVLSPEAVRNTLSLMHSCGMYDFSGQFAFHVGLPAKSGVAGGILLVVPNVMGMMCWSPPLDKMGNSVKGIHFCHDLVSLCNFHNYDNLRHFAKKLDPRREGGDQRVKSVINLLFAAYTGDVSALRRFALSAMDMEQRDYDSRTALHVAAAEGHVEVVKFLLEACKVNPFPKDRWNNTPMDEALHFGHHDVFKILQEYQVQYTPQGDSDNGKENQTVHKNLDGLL
#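 hKGA in 45 mM KH2PO4 pH 8.2, 0.02% Tween-20 with pin-transferred compounds; 1 mM L-glutamine (stock) plus glutamate oxidase/HRP/Amplex Red coupling added. Fluorescence read initially and after 30 min at RT.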
# L3MBTL1 block – blocks human L3MBTL1; Q9Y468; AlphaScreen L3MBTL1–H3K9me1 peptide binding; Potency, µM (highest dose often 57.1 µM), for the others: top-dose activity, negative = inhibition, actives largely listed as inhibitors; actives 0.66% (n = 230,000); also: % is scaled to controls: 0 for no effect and ±100 for the full control effect; nearly all actives have a fitted effect of over 60% in size
#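 AlphaScreen assay: L3MBTL1 (50 nM final) was preincubated 30 min at room temperature with biotinylated H3(1-15)K9me1 peptide (75 nM final), then 30 min with library compounds; streptavidin donor and nickel chelate acceptor beads (10 ug/mL final) added, 30 min dark.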
# G9a block – blocks human histone lysine methyltransferase G9a; Q96KQ7; G9a H3K9 monomethylation, AlphaScreen, 2 h; Potency, µM (series often up to 102 µM), for inactives: at the highest dose activity, negative = inhibition, usual class: inhibitors; actives 8.8% (n = 350,000); also: % is scaled to controls: 0 for no effect and ±100 for the full control effect; nearly all actives have a fitted effect of over 75% in size
#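 Using a bead-based AlphaScreen, monomethylated H3K9 product from 2 h room-temperature reactions (G9a 20 nM, peptide 500 nM, SAM 20 uM) was detected with 0.5 ug/mL rabbit anti-H3K9me1 antibody.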
# An asterisk follows results filed as active; ? = inconclusive; · = no result shown; ! = repeats disagree; [ ] = another dose, or the depositor's remark. The list is not random: actives were taken first. Their share in the collection is about 10%. Calls follow the shape of the dose curve; as a rule, active = well fitted curve in the direction sought with a large enough effect; inconclusive = small, poorly fitted or top-dose-only effect, or another doubt; inactive = no such curve, though single readings can be large; an effect the other way counts as inactive or inconclusive. Potency is read from the fitted curve at half-maximal effect.
SMILES,BAZ2B inh,JMJD2A Tudor inh,HP1b chromo inh,GLS inhibitor,L3MBTL1 block,G9a block
Cc1ccc2c(c1)C(=O)CC1(CCC(C(C)(C)C)CC1)O2 (stereo not drawn),42%,14%,69%,3%,·,89%[59 µM]
O=C(Cn1c(=O)n(Cc2ccccc2)c(=O)c2sc3ccccc3c21)NCc1ccccc1Cl,-32%,-5%,63%,-1%,·,10%[59 µM]
CCCCN1C(=O)NC(=O)/C(=C/c2cnc(SC)nc2)C1=O,-34%,?,-22%,-13%,-1%,10µM*
c1ccc(N2CCC3(CCNCC3)CC2)cc1,·,·,·,·,·,-3%[12.7 µM]
CCOC(=O)[C@]12Cc3cc(N(C)C)ccc3[C@H]1N(Cc1ccccc1)C(=O)c1ccccc12,·,16µM*,-16%,25%,·,·
COc1ccc(CCn2c(O)c(C=Nc3ccc(F)cc3)c(=O)[nH]c2=O)cc1OC,-3%,-24%,20%,-3%,1%,·
CC1(C)OC(c2ccccc2)=C/C(=C/C=C2C(=O)NC(=O)NC2=O)O1,-37%,-31%,-4%,-22%,·,35µM*
Clc1ccccc1CN1CCNCC1,8%,5%,44%,-2%,6%,·
COc1ccc(C2SCC(=O)Nc3c2c(=O)[nH]n3C2CCCCCC2)cc1 (stereo not drawn),14%,-15%,26%,-17%,-8%,71µM*
COc1ccc(CCn2c(O)c(/C=N/NC(=O)c3ccncc3)c(=O)[nH]c2=O)cc1OC,?,-27%,20%,12%,-5%,4%
Cc1ccc(O)cc1,·,·,·,-4%,·,6%[2.33 µM]
COc1ccc(CCNCc2ccc(OC)c(OC)c2OC)cc1,79µM*,3.2µM*,?,-12%,·,14µM*
CN1C[C@H](CNC(=O)OCc2ccccc2)C[C@@H]2c3cccc4c3c(cn4C)C[C@H]21,45µM*,?,-1%,-7%,-1%,24µM*!
C=CCN1C(=O)/C(=C/c2ccc(Br)s2)C(=O)NC1=S,56µM*,45µM*,-13%,-8%,-10%,3.2µM*
COc1ccc(CN2Cc3cc(N4CCCCC4)ccc3-n3nncc3C2)cc1,·,·,·,26%,·,·
Cc1ccc(-n2sc3ccccc3c2=O)cc1,7.9µM*,7.1µM*,?,?,-2%,1.1µM*
O=C1NC(=O)N(Cc2ccc(F)cc2)C(=O)/C1=C/c1cccs1,79µM*,-29%,27%,-18%,·,4µM*
Cc1cc(OCC(=O)N[C@H](C(=O)O)c2ccccc2)c2c3c(c(=O)oc2c1)CCC3,-3%,?,-6%,16%,4%,79µM*
CC(C)Oc1cccc(NC(=O)c2ccccc2C(F)(F)F)c1,·,·,·,-8%[99.4 µM],·,·
CN1C(=O)C(C2c3ccccc3C(=O)N2Cc2ccccc2)C(=O)N(C)C1=O (stereo not drawn),79µM*,-29%,17%,10%,·,?
CCOc1ccc(NCc2cccn2-c2nnc(N3CCC(C(=O)NCC(C)c4ccccc4)CC3)s2)cc1 (stereo not drawn),-30%,?,11%,-8%,·,?
O=c1c2ccccc2nc(-c2ccc([N+](=O)[O-])cc2)n1-c1ccccc1,-37%,-17%,16%,5%,-3%,-38%[59 µM]
COc1cc(C(=O)OC2C[C@H]3CC[C@@H](C2)N3C)ccc1O (stereo partly drawn),5%,-5%,41%,-3%,·,7%
CCN(CCO)c1ccc(N=Cc2c(O)n(C)c(=S)[nH]c2=O)cc1,56µM*,?,14%,23%,·,35µM*
O=C(c1ccco1)N1CCC2(CC1)CN(Cc1ccncc1)C2,·,·,·,·,·,9%[12.7 µM]
SMILES,BAZ2B inh,JMJD2A Tudor inh,HP1b chromo inh,GLS inhibitor,L3MBTL1 block,G9a block
Clc1cccc(CN2CCCCC2c2cccnc2)c1 (stereo not drawn),?,-13%,50%,-3%,-5%,56µM*
C[C@H](N)CN1CCc2ccc(Br)cc21,·,-25%,13%,20%,·,45µM*
c1cncc(C2CCCCN2Cc2ccc3c(c2)OCO3)c1 (stereo not drawn),?,-33%,1%,0%,-2%,79µM*
O=[N+]([O-])c1ccc2c(c1)C(c1ccccc1)=NCCN2,-6%,-19%,22%,-10%,·,?
CCN(CC)CCO[C@H]1CC[C@@]2(C)C(=CC[C@@H]3[C@H]2CC[C@]2(C)C(=O)CC[C@H]32)C1,·,·,·,5%,·,-2%[12.7 µM]
c1ccc(N2CCC3(CCNCC3)CC2)nc1,·,·,·,·,·,-4%[12.7 µM]
COc1cc(O)c(C(=O)O)c(-c2cc(O)c(O)cc2C)c1,56µM*,13µM*,?,?,·,0.35µM*
c1ccc2nc3ccccc3nc2c1,-3%,-23%,41%,7%,-3%,45µM*
Cc1cccc(CN2CCN(C(=O)Cc3ccccc3)CC2)c1,79µM*,6.3µM*,?,-7%,-3%,28µM*
COc1ccccc1N1CCN(Cc2cccc(Br)c2)CC1,50µM*,13µM*,?,17%,-8%,11µM*
CCCCC(=O)N/N=C/c1c(O)n(CCc2ccc(OC)c(OC)c2)c(=O)[nH]c1=O,50µM*,0%,28%,-13%,-4%,?
Fc1ccc(CCNCc2ccccc2Cl)cc1,4%,3%,40%,-7%,·,2%[12.7 µM]
Oc1cc2c(cc1O)[C@H]1c3ccccc3CNC1CC2 (stereo partly drawn),·,·,·,·,·,0.5µM*
O=C(CCCCCn1c(=S)[nH]c2ccccc2c1=O)N1CCC2(CC1)OCCO2,-7%,-23%,40%,-2%,0%,50µM*
COc1ccc(Cc2nccc3cc(OC)c(OC)cc23)cc1OC,?,-19%,-4%,-16%,-18%,5.6µM*!
CC1=Nc2ccccc2/C1=C/c1c(O)[nH]c(=O)[nH]c1=O,?,-14%,8%,0%,3%,79µM*
Cc1cccc(N2C(=O)NC(=O)/C(=C/c3ccc([N+](=O)[O-])o3)C2=O)c1,22µM*,20µM*,?,7.1µM*,6.3µM*,?

# Source: PubChem
